# Test results published in PubChem BioAssay (NCI).
# Where “and” joins values, the source holds several entries; their conditions need not be identical. Equal entries are not always repeated. About 83,000 compounds went through this panel and 20% of them were active in at least one assay; those are over-represented in the sample as a whole.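 Step 1: grow cells in 96-well plates. Step 2: add test compound at a single concentration. Step 3: incubate 48 h. Step 4: record percent growth.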 Calls of active or inactive are those of the source. The calls were made as follows: active = growth percent below 10; inactive = the rest.
# System: HL-60(TB) leukemia
# Test: NCI-60 one-dose screen, 48 h (100 = growth as untreated, 0 = no growth, -100 = all killed)
# Settings: 10 µM unless noted
row,Compound,growth
1,NS(=O)(=O)c1ccc(CCNC(=O)/C=C/c2ccc(Cl)cc2)cc1,89.1% (inactive)
2,O=C(O)C1C2CCC1C(O)C2 (stereo not given),94.6% (inactive) and 96% (inactive)
3,c1ccc2c(c1)oc1c3c(ccc12)NCCC3,91.8% (inactive)
4,COc1ccc(C(=O)N2NC(=O)/C(=C/c3ccccc3F)N=C2c2ccccc2)cc1,93.9% (inactive)
5,O=C(c1cc(-c2ccc(Cl)cc2)nc2ccccc12)N1N=C(c2ccccc2)CC1c1cc(-c2ccccc2)nn1-c1ccccc1 (stereo not given),91.6% (inactive)
6,COc1ccc(/C=C2\C(=O)N=C3N2NC(c2cc(Br)ccc2O)C=C(C)N3c2ccccc2)cc1 (stereo not given),99% (inactive)
7,CCCCNC(=O)Oc1ccc(/C(=C(\C)c2ccc(Cl)cc2)c2ccc(OCCN(CC)CC)cc2)cc1,69.8% (inactive)
8,CN1CCN(CCCOc2cccc3nc(Nc4ccc(Cl)c(C(F)(F)F)c4)ccc23)CC1,82.3% (inactive)
9,O=C(N/N=C/c1ccccc1)N/N=C/c1ccccc1,95.3% (inactive) and 98.4% (inactive)
10,C=C1C(=O)O[C@H]2[C@H]1CC/C(COC(=O)Nc1nc3ccccc3[nH]1)=C\CC[C@@]1(C)O[C@@H]21,5.13% (active)
11,O=c1[nH]c(=S)[nH]c(=O)n1Cc1cccc2ccccc12,101% (inactive)
12,CCOC(=O)CNC(=O)CCCCSc1ncnc2nc[nH]c12,91.1% (inactive)
13,CCOC(=O)Nc1ccc(-c2nc(-c3cccc(OCCN4CCOCC4)c3)c(-c3ccnc(Br)c3)[nH]2)cc1,-23.2% (active)
14,C1=C(N2CCCC2)CCC1,56.7% (inactive)
15,N#Cc1cccc(F)c1,76.2% (inactive)
16,CC[C@@H](C(=O)[C@H](C)[C@H](O)[C@@H](C)[C@H]1O[C@H]([C@@H](CC)C(=O)O)CC[C@H]1C)C1O[C@]2(C=C[C@@H](O)[C@]3(CC[C@@](C)([C@H]4CC[C@](O)(CC)[C@H](C)O4)O3)O2)[C@H](C)C[C@@H]1C (stereo not given in full),-36.8% (active)
17,CN1CCN(CC#CCNC(=O)[C@]23CCC(C)(C)C[C@H]2C2=CC[C@@H]4[C@@]5(C)Cc6c([nH]c7ccccc67)C(C)(C)[C@@H]5CC[C@@]4(C)[C@]2(C)CC3)CC1,49.4% (inactive)
18,Cc1ccc(N)c(S(=O)(=O)O)c1,74.5% (inactive)
19,O=c1c2c(c3ccccc3n1-c1ccccc1)NC(=S)NC2c1ccccc1 (stereo not given),44.3% (inactive)
20,COc1cc(-c2nc(SC(C)C)nc(Nc3cccc(C)c3)c2C#N)cc(OC)c1OC,98.3% (inactive)

row,Compound,growth
1,COc1cc(C(=O)c2ccccc2C(=O)O)c(OC)c2c1CCCC2,36.8% (inactive) and 97.1% (inactive)
2,COc1ccc2cc(/C=C3\N=C(c4cc(OC)c(OC)c(OC)c4)OC3=O)c(OC)nc2c1,95.3% (inactive)
3,Clc1cccc(-c2cc(-c3ccc4c(c3)OCCO4)[nH]n2)c1,15.2% [25 µM] (inactive)
4,O=C1Nc2ccccc2/C1=C\c1nc(C2CCN(S(=O)(=O)c3ccc(F)cc3)CC2)n2ccccc12,92.3% (inactive)
5,COc1ccc2nc3cc(Cl)ccc3c(N)c2c1,-71.6% (active)
6,Cc1cc(OCc2ccc(C(F)(F)F)cc2)c2c(c1)C(=O)C=C(NCCN1CCCC1)C2=O,96.6% (inactive)
7,O=C1/C(=C/c2ccc(Cl)cc2)COc2ccc(O)cc21,-11.3% (active)
8,O=C(Oc1cccc(OC(=O)c2ccccc2)c1)c1ccccc1,73% (inactive) and 114% (inactive)
9,CN1C(=O)/C(=C/c2nc(-c3cccc(F)c3)n3ccccc23)c2ccccc21,92.6% (inactive)
10,COC(=O)c1n[nH]c2ccc3nc(-c4cn[nH]c4C(F)(F)F)c4c(c3c12)CCCC4,70% (inactive)
11,COC(=O)c1cc(=O)nc(N/N=C/c2ccccc2O)s1,87.3% (inactive)
12,Cc1nc2sc(C(=O)Nc3ccccc3)c(N)c2cc1C(=O)c1ccccc1,21.8% (inactive)
13,COc1cc2c(cc1-c1c(C)noc1C)ncc1nc(C3CCOCC3)n([C@@H](C)COC(F)F)c12,24.7% (inactive)
14,CCCCCCCCCCCCCCCC(=O)N1CCN(C)CC1,47.3% (inactive)
15,COc1cc(OCc2cccc(Br)c2C)cc(OC)c1C=O,92.6% (inactive)
16,C=CCn1c(SCC(=O)Nc2ccc(C(=O)/C=C/c3ccc(Cl)cc3)cc2)nnc1-c1cc(-c2ccc(S(N)(=O)=O)cc2)nc2ccccc12,75.7% (inactive)
17,CCCCC(=O)c1ccco1,103% (inactive)
18,Cn1c(SSc2ccc(-c3cccnc3)n2C)ccc1-c1cccnc1,62.8% (inactive) and -32.2% (active)
19,CCCCOC(=O)OCc1cc(=O)c(O)co1,95.2% (inactive)
20,O=C(NNc1nccc(Nc2ccc(S(=O)(=O)Nc3ccncc3)cc2)n1)c1ccccc1,119% (inactive)
